Results from PubChem BioAssay (NCI).
Compounds without any hit were thinned out: in the full panel of roughly 79,000, 15% have a hit. Activity calls are given as the source filed them. No stated cut-off is given here; in the data, active means growth inhibition above about 70%; inactive means the rest.

Key:
[1] = NCI Yeast Anticancer Drug Screen. Data for the rad50 strain (AID 155);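 further: 0% = growth of vehicle-only cultures of the same strain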; conditions: S. cerevisiae rad50 strain growth inhibition, active compounds read high
Summary of the method: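 Cells are treated with compound, grown, and their growth is then scored against vehicle-only cultures of the same repair-deficient yeast strain.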

[2] = NCI Yeast Anticancer Drug Screen. Data for the mec2-1 strain (AID 157); conditions: S. cerevisiae mec2-1 strain, active compounds read high
Summary of the method: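 Yeast mec2-1 mutant treated with compound. Readout: growth inhibition vs vehicle controls.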

[3] = NCI Yeast Anticancer Drug Screen. Data for the sgs1 mgt1 strain (AID 161);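 further: 0% = growth of cultures given vehicle only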; conditions: S. cerevisiae sgs1 mgt1 strain, active compounds read high
Summary of the method: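 Read-out: growth inhibition vs vehicle controls. Cells: mutant yeast strain deficient in DNA damage repair.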

[4] = NCI Yeast Anticancer Drug Screen. Data for the cln2 rad14 strain (AID 165);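 further: 0% = growth equal to vehicle treated cultures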; conditions: S. cerevisiae cln2 rad14 strain, active compounds read high
Summary of the method: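 cln2 rad14 yeast strain; compound exposure; growth inhibition read vs vehicle controls.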

[5] = NCI Yeast Anticancer Drug Screen. Data for the bub3 strain (AID 167); conditions: S. cerevisiae bub3 mutant strain, active compounds read high
Summary of the method: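 Part of a panel of yeast mutants defective in DNA damage repair or cell cycle regulation. Each strain is grown with compound, and inhibition is calculated relative to solvent-treated cultures.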

[6] = NCI Yeast Anticancer Drug Screen. Data for the mlh1 rad18 strain (AID 175); conditions: S. cerevisiae mlh1 rad18 strain growth inhibition, active compounds read high
Summary of the method: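 Yeast w/ defined DNA-repair lesions; compound exposure; growth vs vehicle controls → % inhibition.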

[7] = at 5.0 µM (retest, dose inferred, filed as 0.5)
[8] = at 50.0 µM (retest, dose inferred, filed as 5.0)

Measured: growth inhibition

CC[n+]1c(/C=C/c2ccc(N(CCCl)CCCl)cc2)ccc2cc(Br)ccc21
active: [1]; [7] 97% | [1]; [8] 97% | [1]; at 50.0 µM 85.5% | [2]; [7] 96% | [2]; [8] 96% | [2]; at 50.0 µM 84% | [3]; [7] 98% | [3]; [8] 98% | [3]; at 50.0 µM 82.9% | [4]; [7] 90% | [4]; [8] 90% | [4]; at 50.0 µM 82% | [5]; [7] 96% | [5]; [8] 96% | [5]; at 50.0 µM 85.2% | [6]; [7] 96% | [6]; [8] 96% | [6]; at 50.0 µM 82.2%

CN(C)CC1(N)C(=O)NC(=O)NC1=O
active: [1]; at 50.0 µM 75.7% | [2]; at 50.0 µM 78% | [5]; at 50.0 µM 95.2%
inactive: [1]; [7] 3% | [1]; [8] 10% | [2]; [7] 4% | [2]; [8] 11% | [3]; [7] 4% | [3]; [8] 8% | [3]; at 50.0 µM 47.3% | [4]; [7] -1% | [4]; [8] -1% | [4]; at 50.0 µM 43.6% | [5]; [7] 0% | [5]; [8] 8% | [6]; [7] -1% | [6]; [8] 10% | [6]; at 50.0 µM 46.2%

O=NNc1c[nH]c(=O)[nH]c1=O
active: [1]; at 50.0 µM 72.6%
inactive: [1]; [7] 1% | [1]; [8] 69% | [2]; [7] 0% | [2]; [8] 14% | [2]; at 50.0 µM 5.85% | [3]; [7] -1% | [3]; [8] 29% | [3]; at 50.0 µM 17.1% | [4]; [7] -5% | [4]; [8] 12% | [4]; at 50.0 µM 4.3% | [5]; [7] -1% | [5]; [8] -12% | [5]; at 50.0 µM 0.3% | [6]; [7] 3% | [6]; [8] 39% | [6]; at 50.0 µM 21.1%

Nc1cccc([As]=S)c1 (configuration not stated)
inactive: [1]; [7] 7% | [2]; [7] 11% | [3]; [7] -9% | [4]; [7] 13% | [5]; [7] -4% | [6]; [7] 15%
active: [1]; [8] 99% | [1]; at 50.0 µM 98.5% | [2]; [8] 99% | [2]; at 50.0 µM 98.9% | [3]; [8] 100% | [3]; at 50.0 µM 91.5% | [4]; [8] 98% | [4]; at 50.0 µM 96.9% | [5]; [8] 99% | [5]; at 50.0 µM 98.8% | [6]; [8] 99% | [6]; at 50.0 µM 98.8%

C[C@]12CC[C@H](O)C[C@@H]1CC[C@@H]1[C@@H]2CC[C@]2(C)C(=O)/C(=C/O)C[C@@H]12
inactive: [1]; [7] -1% | [1]; at 50.0 µM 54.5% | [2]; [7] -1% | [2]; [8] 68% | [3]; [7] -1% | [3]; [8] 67% | [4]; [7] -15% | [4]; [8] 30% | [5]; [7] -4% | [6]; [7] 0% | [6]; [8] 61%
active: [1]; [8] 80% | [2]; at 50.0 µM 97.1% | [3]; at 50.0 µM 87% | [4]; at 50.0 µM 96.5% | [5]; [8] 84% | [5]; at 50.0 µM 95.7% | [6]; at 50.0 µM 96.5%

Cc1cc(N(CCCl)CCCl)ccc1CN1CCCN(Cc2ccc(N(CCCl)CCCl)cc2C)C1c1ccc(N(CCCl)CCCl)cc1
inactive: [1]; [7] 11% | [1]; at 50.0 µM 66.2% | [2]; [7] 1% | [2]; at 50.0 µM 21.6% | [3]; [7] 3% | [4]; [7] -3% | [4]; at 50.0 µM 21.4% | [5]; [7] 5% | [5]; at 50.0 µM 30.8% | [6]; [7] 33%
active: [1]; [8] 97% | [2]; [8] 99% | [3]; [8] 98% | [3]; at 50.0 µM 86.8% | [4]; [8] 98% | [5]; [8] 88% | [6]; [8] 97% | [6]; at 50.0 µM 97.2%

CSCCC([NH-])C(=O)O.CSCCC([NH-])C(=O)O.[Zn+2] (configuration not stated)
active: [1]; at 50.0 µM 98.2% | [2]; at 50.0 µM 99.2% | [3]; at 50.0 µM 99.2% | [4]; at 50.0 µM 99.2% | [5]; at 50.0 µM 99% | [6]; at 50.0 µM 99.3%
inactive: [1]; [7] 2% | [1]; [8] 1% | [2]; [7] 1% | [2]; [8] 1% | [3]; [7] 2% | [3]; [8] -1% | [4]; [7] 4% | [4]; [8] -6% | [5]; [7] 4% | [5]; [8] 6% | [6]; [7] 4% | [6]; [8] 3%

CN1C2CCC1c1c([nH]c3ccccc13)C2 (configuration not stated)
inactive: [1]; [7] -22% | [1]; [8] -23% | [1]; at 50.0 µM 3.25% | [2]; [7] -9% | [2]; [8] -3% | [2]; at 50.0 µM 18.5% | [3]; [7] -7% | [3]; [8] -10% | [3]; at 50.0 µM 20.6% | [4]; [7] -19% | [4]; [8] -3% | [4]; at 50.0 µM 42% | [5]; [7] -7% | [5]; [8] -1% | [5]; at 50.0 µM 6.25% | [6]; [7] -7% | [6]; [8] -12% | [6]; at 50.0 µM 12.4%

C=NCC#N
inactive: [1]; [7] 8% | [1]; [8] 8% | [1]; at 50.0 µM -12.9% | [2]; [7] -1% | [2]; [8] 2% | [2]; at 50.0 µM -1.3% | [3]; [7] 4% | [3]; [8] 8% | [3]; at 50.0 µM 25% | [4]; [7] 11% | [4]; [8] 6% | [4]; at 50.0 µM 67.3% | [5]; [7] 4% | [5]; [8] -2% | [5]; at 50.0 µM 5.25% | [6]; [7] 3% | [6]; [8] 3% | [6]; at 50.0 µM 26.9%
